Where “and” joins values, the source holds several entries; their conditions need not be identical. Identical values can stand only once. About 2,000 (36%) of roughly 5,500 compounds were called active. Roughly 18% stayed inconclusive and do not appear here. Cut-off read from the data, not from the text of the source: active = normalized growth mostly below about 0.91 (no sharp cut-off); inconclusive = no clear call, values can overlap the other calls; inactive = mostly above about 0.92. Some of the results follow.
Experiment: chemical genetic growth profiling, strain panel (AID 1159580);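 note: tested at 20 µM; growth read once vehicle control cultures reached saturation at 30 °C; 1 = growth at the plate median or of vehicle wells; lower values mean less growth of the strain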
Conditions: S. cerevisiae deletion strains, growth OD

Measured: normalized growth

Cn1c(=O)c2c(ncn2C)n(C)c1=O
inactive: locus YAL013W, strain DEP1, active compounds read low 0.997 | locus YAL021C, strain ccr4, active compounds read low 1.01 | locus YAL026C, strain drs2, active compounds read low 0.975 | locus YAL030W, strain snc1, active compounds read low 0.97 | locus YAL040C, strain CLN3, active compounds read low 1.02 | locus YBL061C, strain skt5, active compounds read low 0.962 | locus YBR009C, strain hhf1, active compounds read low 0.94 | locus YBR021W, strain FUR4, active compounds read low 1.01 | locus YBR023C, strain chs3, active compounds read low 0.978 | locus YBR171W, strain sec66, active compounds read low 0.94 | locus YBR229C, strain ROT2, active compounds read low 0.998 | locus YBR231C, strain swc5, active compounds read low 0.989 | locus YBR279W, strain paf1, active compounds read low 0.982 | locus YCL011C, strain gbp2, active compounds read low 0.922 | locus YCL016C, strain dcc1, active compounds read low 0.936 | locus YCL029C, strain bik1, active compounds read low 1.02 | locus YCL061C, strain MRC1 (second series), active compounds read low 1.01 | locus YCL061C, strain MRC1, active compounds read low 0.98 | locus YCL069W, strain vba3, active compounds read low 0.973 | locus YCR088W, strain abp1, active compounds read low 0.983 | locus YDL005C, strain med2, active compounds read low 0.99 | locus YDL035C, strain GPR1, active compounds read low 1.02 | locus YDL040C, strain nat1, active compounds read low 0.987 | locus YDL074C, strain BRE1, active compounds read low 1.03 | locus YDL101C, strain DUN1, active compounds read low 0.999 | locus YDL134C, strain PPH21, active compounds read low 0.992 | locus YDL185W, strain tfp1, active compounds read low 1.02 | locus YDL192W, strain arf1, active compounds read low 1 | locus YDR001C, strain nth1, active compounds read low 0.966 | locus YDR069C, strain doa4, active compounds read low 0.961 | locus YDR101C, strain arx1, active compounds read low 1.04 | locus YDR137W, strain rgp1, active compounds read low 0.943 | locus YDR150W, strain NUM1, active compounds read low 0.998 | locus YDR159W, strain sac3, active compounds read low 0.961 | locus YDR162C, strain NBP2, active compounds read low 0.998 | locus YDR195W, strain ref2 0.99 | locus YDR297W, strain sur2, active compounds read low 0.98 | locus YDR318W, strain mcm21, active compounds read low 0.99 | locus YDR334W, strain swr1, active compounds read low 0.914 | locus YDR335W, strain msn5, active compounds read low 0.969 | locus YDR363W, strain ESC2, active compounds read low 0.985 | locus YDR388W, active compounds read low 1 | locus YDR392W, strain spt3, active compounds read low 0.942 | locus YDR502C, strain sam2, active compounds read low 1.01 | locus YEL003W, strain gim4, active compounds read low 0.979 | locus YEL037C, strain rad23, active compounds read low 0.972 | locus YEL061C, strain CIN8 (second series), active compounds read low 0.977 | locus YEL061C, strain CIN8, active compounds read low 0.996 | locus YER002W, strain NOP16, active compounds read low 1.01 | locus YER015W, strain faa2, active compounds read low 0.971 | locus YER016W, strain bim1, active compounds read low 0.948 | locus YER110C, active compounds read low 1.01 | locus YER111C, strain swi4, active compounds read low 0.949 | locus YER155C, strain BEM2 (second series), active compounds read low 1 | locus YER155C, strain BEM2, active compounds read low 0.994 | locus YER167W, strain BCK2, active compounds read low 1 | locus YFR010W, strain ubp6, active compounds read low 0.96 | locus YGL078C, strain dbp3, active compounds read low 1.02 | locus YGL086W, strain mad1, active compounds read low 1.01 | locus YGL167C, strain pmr1, active compounds read low 0.945 | locus YGL173C, strain kem1, active compounds read low 0.938 | locus YGL227W, strain vid30, active compounds read low 0.97 | locus YGL240W, strain doc1, active compounds read low 0.987 | locus YGL248W, strain PDE1, active compounds read low 1 | locus YGL253W, strain hxk2, active compounds read low 0.982 | locus YGR078C, strain PAC10, active compounds read low 0.995 and 0.992 | locus YGR135W, strain pre9, active compounds read low 0.999 | locus YGR229C, strain SMI1, active compounds read low 0.995 | locus YGR252W, strain gcn5, active compounds read low 1.01 | locus YHR013C, strain ard1, active compounds read low 0.947 | locus YHR027C, strain rpn1, active compounds read low 0.932 | locus YHR030C, strain SLT2, active compounds read low 1 and 1.02 | locus YHR079C, strain IRE1 (second series), active compounds read low 1.01 | locus YHR079C, strain IRE1, active compounds read low 0.993 | locus YHR094C, strain hxt1, active compounds read low 1.01 | locus YHR129C, strain ARP1, active compounds read low 0.996 | locus YHR142W, strain chs7, active compounds read low 0.899 | locus YHR200W, strain rpn10, active compounds read low 1.02 | locus YIL066C, strain RNR3, active compounds read low 1.01 | locus YIL073C, strain SPO22, active compounds read low 1.04 | locus YIL125W, strain kgd1, active compounds read low 1.01 | locus YIR030C, strain dcg1, active compounds read low 0.999 | locus YJL092W, strain hpr5, active compounds read low 0.956 | locus YJL095W, strain BCK1 (second series), active compounds read low 0.967 | locus YJL095W, strain BCK1, active compounds read low 0.985 and 1.04 | locus YJL115W, strain asf1, active compounds read low 0.939 | locus YJL129C, strain trk1, active compounds read low 0.95 | locus YJL134W, strain LCB3, active compounds read low 1 | locus YJL154C, strain vps35, active compounds read low 0.976 | locus YJL164C, strain tpk1, active compounds read low 0.964 | locus YJL166W, strain qcr8, active compounds read low 0.977 | locus YJL168C, strain set2, active compounds read low 0.997 | locus YJL187C, strain SWE1 (second series), active compounds read low 1.01 | locus YJL187C, strain SWE1, active compounds read low 0.966

Source: PubChem BioAssay AID1159580 (chemical genetic matrix, 2015)
